Screening data: PubChem, Bradner/Qi Labs at DFCI
CBX7 AlphaScr = CBX7 chromodomain binding inhibitors, primary screen, biochemical, AlphaScreen; 66,000 tested, 1.1% active; AlphaScreen His6-CBX7 / biotin-H3K27me3 peptide binding; active compounds read low; normalised signal (fraction of DMSO) (no concentration beside the values); Chromobox protein homolog 7 (Homo sapiens), O95931; in the data active means normalised signal below about 0.5
Target sequence (O95931 whole entry, looked up): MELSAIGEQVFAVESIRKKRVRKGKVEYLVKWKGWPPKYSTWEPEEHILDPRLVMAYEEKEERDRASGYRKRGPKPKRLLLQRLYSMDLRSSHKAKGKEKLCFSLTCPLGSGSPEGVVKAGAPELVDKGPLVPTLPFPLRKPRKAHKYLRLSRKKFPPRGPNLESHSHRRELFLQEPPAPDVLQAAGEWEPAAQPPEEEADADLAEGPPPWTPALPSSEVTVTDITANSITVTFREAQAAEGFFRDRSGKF
* hit, by the source's call; ! = not confirmed by another sample. The sample as a whole holds a higher share of hits than the screen did.

SMILES	CBX7 AlphaScr
Cc1cc(-c2ccc(C(C)C)cc2)n(-c2ccccn2)n1	1.01
C=CCNC(=O)Cc1c(C)n(C(=O)c2ccc(Cl)cc2)c2ccc(OC)cc12	0.996
COc1ccc(Nc2c(-c3ccccn3)nc3cc(C)ccn23)cc1	0*
O=C(Nc1nnc(C2CC2)o1)c1ccc(S(=O)(=O)N2CCCc3ccccc32)cc1	0.694
COc1cccc(C(=O)N(Cc2ccc(Cl)cc2)C2CCS(=O)(=O)C2)c1 (stereo not given)	0.893
CCOc1ccc(N2C(=O)C(C)C(Cc3ccc(C)cc3)C2=O)cc1 (stereo not given)	1.32
Cc1ccccc1OCc1nc(C#N)c(NCc2ccc3c(c2)OCO3)o1	0.911
CC(=O)N1CCc2cc(S(=O)(=O)NC(C)(C)C)ccc21	1.11
CCc1nnc(NC(=O)c2cc(OC)c(OC)c(OC)c2)s1	0.994
CC(c1ccccc1)n1c(-c2cccc(Br)c2)nc2ccccc21 (stereo not given)	1.01
Cc1ccc(C)c(-c2csc(Nc3ccc(S(=O)(=O)Nc4cc(C)on4)cc3)n2)c1	0.897
COc1ccc2[nH]c(C)c(CCNC(=O)Cn3nc(C(F)(F)F)cc3C)c2c1	0.79
CCOC(=O)c1cnc2cc(C(F)(F)F)ccc2c1N1CCN(c2ccccc2OC)CC1	0.863
COc1ccccc1CNC(=O)C(C)C1Sc2ccccc2N(Cc2cccc(Cl)c2)C1=O (stereo not given)	0.948
CCCCn1c(=N)n(CC(O)C(C)(C)C)c2ccccc21 (stereo not given)	0.948
COC(=O)c1c[nH]n2c(NC3CCCC3)c(-c3ccc(OC)cc3)nc12	0.111*
Clc1ccc(-c2nc3nc[nH]n3c2Nc2ccccc2)cc1	0.854
Cc1ccc(C)c(-c2csc(Nc3ncccn3)n2)c1	1
CCn1c(C(=O)NC2CC2)cc2sc(Cl)cc21	1.03
Cc1ccc2c(c1)C(c1ccccc1)N(C(=O)COc1ccccc1)CC(=O)N2 (stereo not given)	0.959
Cc1cccc2nc(-c3ccsc3)c(Nc3ccc4c(c3)OCO4)n12	0.78
O=C(NCCCc1ccccc1)c1ccc2c(c1)NC(=O)C1CCCN21 (stereo not given)	0.944
Cc1ccccc1Nc1nc(-c2c(C)nc3sccn23)cs1	0.405*!
CC1CCc2oc3ccc(NS(=O)(=O)c4cccs4)cc3c2C1 (stereo not given)	0.643
Cc1ccccc1C(=O)Nc1ccc2nc(N3CCOCC3)cc(C)c2c1	0.973
SMILES	CBX7 AlphaScr
Cc1ccc(Nc2nc(-c3sc(N)nc3C)cs2)cc1	0.382*
Cc1ccn2c(-c3csc(Nc4cccc(C(=O)O)c4)n3)c(C)nc2c1	0.79
O=S(=O)(c1ccccc1)c1nc(-c2ccccc2F)oc1N1CCCCC1	0.492*
O=C(Nc1nnc(-c2cccs2)o1)c1ccc(S(=O)(=O)N2CCCC2)cc1	0.13*
C=CCN(CC=C)S(=O)(=O)c1ccc(C(=O)Nc2nnc(COC)o2)cc1	0.0685*
CCc1ccc(NC(=O)N(C2CCCCCC2)C2CCN(C(C)=O)CC2)cc1	1
NC(=O)COc1ccc(-c2noc(COc3ccccc3)n2)cc1	0.979
O=C(O)c1c2c(nc3ccc(S(=O)(=O)N4CCC(C(=O)NC5CCCC5)CC4)cc13)CCCC2	1
O=C1CN(C(=O)C2CC2)C(c2ccc(F)cc2)c2cc(F)ccc2N1 (stereo not given)	1.02
O=C(Nc1nnc(-c2ccccc2)s1)c1ccccc1Br	1.17
CCCCN(C)S(=O)(=O)c1ccc(C(=O)Nc2nnc(CC)o2)cc1	0.394*
CC(=O)Nc1nc(C)c(-c2csc(Nc3ccccc3)n2)s1	0.508
CN1CCN(c2ncnc3scc(-c4ccc(-c5ccccc5)cc4)c23)CC1	0.715
Cc1ccc2c(c1)N(C(C)C(=O)NCc1ccccn1)C(=O)CO2 (stereo not given)	0.25*
COc1ccc(NC(=O)c2c[nH]n3c(=O)cc(C4CCN(C(=O)OC(C)(C)C)CC4)nc23)cc1OC	0.892
Cc1nc2c(C(=O)NC3CC3)c[nH]n2c(=O)c1Cc1ccccc1F	1.02
Cc1nnc(NC(=O)c2ccc(S(=O)(=O)N3CC(C)CC(C)C3)cc2)o1 (stereo not given)	0.387*
Cc1cccc2nc(-c3ccccn3)c(Nc3ccc(F)cc3)n12	0.0586*
Cc1ccc(Nc2c(-c3ccccn3)nc3ccc(Br)cn23)cc1	0.97
COc1ccc(CNc2oc(COc3cccc(C)c3)nc2C#N)cc1	0.667
Fc1ccc(Nc2c(-c3ccccc3)nc3ccccn23)cc1	1.04
COc1ccc(C)cc1NC(=O)c1cc2c(s1)-c1ccccc1OC2	1.9
COc1cccc(NC(=O)c2cnn(-c3ccccc3)c2C2CCN(C(=O)OC(C)(C)C)CC2)c1	1.02
O=C([C@@H](c1ccccc1)N1Cc2ccccc2C1=O)N1CCOCC1	1.04
CCOc1ccc(CCN2C(=O)CCC2(C)C(=O)NC2CCCC(C)C2C)cc1OCC (stereo not given)	0.965
COc1ccc(NC(=O)c2c(NCc3cccs3)sc3c2CCC3)cc1	0.567
COCCN(CCOC)S(=O)(=O)c1ccc(C(=O)Nc2nnc(C3CC3)o2)cc1	0.543
